Reference: PubChem BioAssay (Tox21)
Records with an inconclusive call do not appear. Entries that show only a call come without a potency. Values without a mark were called inactive. The source made the active and inactive calls. The call rests on the fitted dose curve; in most records, active means well fitted cell-killing curve with a large enough effect in the repeat runs; inconclusive means weak or mixed curves, or effect the other way; inactive means flat fitted curve, though single readings scatter.

Assay: qHTS RealTime-Glo MT Cell Viability Assay in HEK293 cells - 24 hour (AID 1224886); further: nearly all actives have a fitted effect of over 50% in size; on activity change, negative = cytotoxicity: top concentration of the series differs between compounds
Details: RealTime-Glo luminescence; series mostly up to 76.8 µM
Excerpt: National Center for Advancing Translational Sciences [NCATS]
NIH Chemical Genomics Center [NCGC]
U.S. Environmental Protection Agency [EPA]
National Institutes of Environmental Health Sciences [NIEHS]
National Toxicology Program [NTP]
U.S. Food and Drug Administration [FDA]
Measure of cell viability is critical in the cell-base assay. Analysis of cell viability is necessary for the characterization of cell responses to cytotoxic drugs and environmental stress. A RealTime-Glo MT Cell Viability Assay to monitor cell viability in real time of continues cell culture during 40 hours of compound treatment was used to screen Tox21 10K library compounds in Hek293 cells. The RealTime-Glo MT Cell Viability Assay is a nonlytic, homogeneous, bioluminescent method to measure cell viability in real time using a simple, plate-based method. The assay involves adding NanoLuc luciferase and a cell-permeant prosubstrate to cells in culture. Viable cells reduce the proprietary prosubstrate to generate a substrate for NanoLuc luciferase. This substrate diffuses from cells into the surrounding culture medium, where it is rapidly used by the NanoLuc Enzyme to produce a luminescent signal. The signal correlates with the number of viable cells, making the assay well suited for cytotoxicity studies.
Tox21 Assay Protocol Summary:
The mixture of Hek293 cell suspension and reagents were dispensed at 600cells/6 ul/well in 1536-well tissue culture treated black solid bottom plates using a Multidrop dispenser. After the assay plates were incubated at a 37 C/5% CO2 incubator for 5 hours, 23 nL of compounds dissolved in DMSO, positive and negative controls was transferred to the assay plate by a pintool work station. The plates were incubated at 37 C for 40 hours. The luminescence intensity were measured at 0h, 8h, 16h, 24h, 32h and 40h time points using ViewLux plate reader during compound treatment.
Potency means the concentration at half of the fitted maximal effect.

Q: For `CCOC(=O)[C@H](CCc1ccccc1)N[C@@H](C)C(=O)N1Cc2cc(OC)c(OC)cc2C[C@H]1C(=O)O`, which Potency is on record?
A: inactive

Q: For `COc1cc(Cl)ccc1Cl`, which Potency is on record?
A: inactive

Q: Which Potency does the source give for `CCCCCOc1ccc(C2SC(=O)NC2=O)cc1OCC` (stereo not given) here?
A: inactive

Q: With `O=C(O)c1cccc(Cl)c1Cl` as the compound, how does the Potency read?
A: inactive

Q: With `ClC(Cl)Cl` as the compound, how does the Potency read?
A: inactive

Q: With `CC(=O)N[C@@H](CC(C)C)C(=O)O` as the compound, how does the Potency read?
A: inactive

Q: For `CN1CCN(c2c(F)cc3c(=O)c(C(=O)O)cn(CCF)c3c2F)CC1`, which Potency is on record?
A: inactive

Q: With `O=C1CCCCCCCCCCC(=O)OCCO1` as the compound, how does the Potency read?
A: inactive

Q: With `O=CCCc1ccccc1` as the compound, how does the Potency read?
A: inactive

Q: Which Potency does the source give for `NS(=O)(=O)c1cc(-c2nn[nH]n2)c(NCc2cccs2)cc1Cl` here?
A: inactive

Q: For `O=S(=O)(O)C(F)(F)F`, which Potency is on record?
A: inactive

Q: Which Potency does the source give for `CCC1(C)NC(=O)NC1=O` (stereo not given) here?
A: inactive

Q: For `CC(=O)OC1C2(C)CCC(C2)C1(C)C` (stereo not given), which Potency is on record?
A: inactive

Q: For `CCCC1CCC(=O)O1` (stereo not given), which Potency is on record?
A: inactive

Q: Which Potency does the source give for `CC1CN(c2ccccc2)NC1=O` (stereo not given) here?
A: inactive

Q: With `CC(C)C(=O)OCC(C)(C)C(O)C(C)C` (stereo not given) as the compound, how does the Potency read?
A: inactive

Q: With `CS(=O)(=O)c1ccc([C@@H](O)[C@@H](CF)NC(=O)C(Cl)Cl)cc1` as the compound, how does the Potency read?
A: inactive

Q: Which activity change, negative = cytotoxicity does the source give for `COC(=O)c1ccc2cc(C(=O)OC)ccc2c1` here?
A: -1.22% [at 15.8 µM]

Q: For `CCCOc1ccc2c(c1)CC[C@@H]1[C@@H]2CC[C@]2(C)C(OC)CC[C@@H]12` (stereo not given in full), which Potency is on record?
A: inactive

Q: Which Potency does the source give for `CCN(CC)CC1CCCCN1CC(=O)N1c2ccccc2C(=O)Nc2cccnc21` (stereo not given) here?
A: inactive

Q: For `C=CCCCCCCCCO`, which Potency is on record?
A: inactive

Q: With `CC(C)(C)c1cccc(O)c1` as the compound, how does the Potency read?
A: inactive

Q: With `O=C(O)[C@@H]1CSCN1` as the compound, how does the Potency read?
A: inactive

Q: Which Potency does the source give for `C=O` here?
A: inactive

Q: With `N#Cc1ccc(C(c2ccc(C#N)cc2)n2cncn2)cc1` as the compound, how does the Potency read?
A: inactive

Q: For `CCN[C@H]1CN(CCCOC)S(=O)(=O)c2sc(S(N)(=O)=O)cc21`, which Potency is on record?
A: inactive

Q: For `Cc1ccc(C)c(N)c1`, which Potency is on record?
A: inactive

Q: Which Potency does the source give for `CCCCCCC` here?
A: inactive

Q: With `COc1cc(N)c(Cl)cc1C(=O)NC1CCN(Cc2ccccc2)CC1` as the compound, how does the Potency read?
A: 19 µM (active)

Q: With `CC1=NN(c2cc(Cl)c(S(=O)(=O)O)cc2Cl)C(=O)C1N=Nc1ccc(S(=O)(=O)O)cc1` (stereo not given) as the compound, how does the Potency read?
A: inactive

Q: Which Potency does the source give for `OCCN(CCO)c1ccccc1` here?
A: inactive

Q: Which Potency does the source give for `Oc1ccccc1F` here?
A: inactive

Q: Which Potency does the source give for `C=C(C)C(=O)OCCOP(=O)(O)O` here?
A: inactive

Q: Which Potency does the source give for `O=C1C=CC(=O)O1` here?
A: inactive

Q: With `O=c1oc2c(O)c(O)cc3c(=O)oc4c(O)c(O)cc1c4c23` as the compound, how does the activity change, negative = cytotoxicity read?
A: -7.55% [at 15.8 µM]

Q: For `CCCCc1ccc2nc(NC(=O)OC)[nH]c2c1`, which Potency is on record?
A: inactive

Q: For `OCc1ccccc1O`, which Potency is on record?
A: inactive

Q: With `CCCCCCCCCC/C=C/C#N` as the compound, how does the Potency read?
A: inactive

Q: With `CC(C)Nc1nc(N)nc(Cl)n1` as the compound, how does the Potency read?
A: inactive

Q: Which Potency does the source give for `CCOC(=O)NCCC[Si](OCC)(OCC)OCC` here?
A: inactive
